Source: PubChem BioAssay AID1220 (Sanford-Burnham Center for Chemical Genomics, 2008)
Values joined by “and” are separate entries in the source; they are usually repeats but may differ in a detail not shown here. Equal values may be shown once. The campaign covered roughly 190,000 compounds. About 1,300 (0.68%) were called active. What follows is part of a selection rich in actives, with near analogues and random picks from the rest. Unmarked numbers belong to inactive results. Cut-off read from the data, not from the text of the source: active = inhibition above about 50%; inactive = the rest.

Molecular target: Mannose-6-phosphate isomerase (Homo sapiens) (UniProt P34949)
Sequence (P34949 whole entry, looked up): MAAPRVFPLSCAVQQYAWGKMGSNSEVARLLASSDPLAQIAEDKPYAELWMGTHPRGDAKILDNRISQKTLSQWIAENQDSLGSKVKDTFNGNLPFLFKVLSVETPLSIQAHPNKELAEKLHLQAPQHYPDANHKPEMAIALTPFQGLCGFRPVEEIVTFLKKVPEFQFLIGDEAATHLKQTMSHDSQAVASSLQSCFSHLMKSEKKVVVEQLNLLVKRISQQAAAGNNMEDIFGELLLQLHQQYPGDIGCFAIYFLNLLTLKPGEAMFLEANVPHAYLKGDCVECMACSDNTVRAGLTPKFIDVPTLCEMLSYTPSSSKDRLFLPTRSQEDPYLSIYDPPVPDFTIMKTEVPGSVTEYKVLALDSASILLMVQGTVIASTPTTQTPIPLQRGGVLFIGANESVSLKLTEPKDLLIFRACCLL
Assay: MPI inhibition at elevated mannose 6-phosphate – biochemical, fluorescence intensity, high mannose 6-phosphate, primary screen (AID 1220)
Details: recombinant PMI enzyme, coupled fluorescence intensity; at 20 µM; active compounds read high

Going from `O=c1[nH]c2cc([N+](=O)[O-])c(NCCO)c([N+](=O)[O-])c2[nH]1` to `Cc1[nH]c(=S)[nH]c(=O)c1CCCO`, the inhibition rises from 3.7% to 5.3%.

Going from `CC(C)Oc1ccc(C(CC(=O)O)n2cnnn2)cc1` (configuration not stated) to `COC(=O)c1ccc(C(=O)Nc2ccc(C(C)C)cc2N)cc1`, the inhibition falls from 2% to -2.9%.

First: CC(=O)N1C(=O)C2(C(C#N)=C(N)Oc3cc(C)oc(=O)c32)c2ccccc21 (configuration not stated)
Second: COC(=O)CN1C(=O)C2(C(C#N)=C(N)Oc3cc(C)oc(=O)c32)c2ccccc21 (configuration not stated)
The inhibition of the first is higher: 11% for the first, 7.9% for the second.

First: Cc1nn(-c2ccccc2)c2c1C1(C(=O)N(C)c3ccccc31)C(C#N)=C(N)O2 (configuration not stated)
Second: Cc1nn(-c2ccccc2)c2c1C1(C(=O)N(C(C)C)c3ccccc31)C(C#N)=C(N)O2 (configuration not stated)
The inhibition of the first is lower: 21.9% for the first, 24.1% for the second.

Going from `Cc1nn(-c2ccccc2)c2c1C1(C(=O)N3c4c(cccc41)C(C)CC3(C)C)C(C#N)=C(N)O2` (configuration not stated) to `COC(=O)CN1C(=O)C2(C(C#N)=C(N)Oc3n[nH]c(-c4cccs4)c32)c2ccccc21` (configuration not stated), the inhibition falls from 21% to 7.3%.

First: CCCCC1NC(=S)N(C2CCCCC2)C1=O (configuration not stated)
Second: Cc1ccc(/C=C2\SC(=S)N(C3CCS(=O)(=O)C3)C2=O)cc1 (configuration not stated)
The inhibition of the first is lower: -7.2% for the first, -2.5% for the second.

First: COC(=O)c1sc2ccccc2c1-n1cccc1C(=O)C(=O)Nc1ccc(C)cc1
Second: CC1=C(C(=O)Nc2ccccc2)C(c2cccs2)NC(=O)N1 (configuration not stated)
The inhibition of the first is higher: 4.8% for the first, -0.7% for the second.

Compared with `O=c1[nH]c(SCC2CCCCO2)nc2ccccc12` (configuration not stated), `O=C1CCCC(O)=C1C1C2=C(CCCC2=O)Oc2ccccc21` (configuration not stated) is higher in inhibition: -2.3% for the first, 6.5% for the second.

First: O=C1CSC(c2cccc(Cl)c2Cl)N1c1ccccn1 (configuration not stated)
Second: COc1ccccc1NC(=O)C1=C(C)NC(=O)NC1c1ccccc1[N+](=O)[O-] (configuration not stated)
The inhibition of the first is lower: 12.3% for the first, 19.9% for the second.

First: Cc1ccc(C)c(S(=O)(=O)Nc2ccccc2C(=O)Nc2cc(C)on2)c1
Second: Cc1cc(N)ccc1NC(=O)c1ccccc1
The inhibition of the first is lower: 8.8% for the first, 12.9% for the second.

Compared with `COC(=O)c1cccc(NS(C)(=O)=O)c1C`, `COC(=O)C1=C(C)OC(N)=C(C#N)C1c1ccccc1` (configuration not stated) is lower in inhibition: -5.8% for the first, -8.8% for the second.

Going from `CNc1nc(C)c(C(=O)OCC(=O)OC)s1` to `COC(=O)C1=C(C)NC(C)=C([N+](=O)[O-])C1c1ccccc1C(F)(F)F` (configuration not stated), the inhibition falls from -0.1% to -0.9%.

Compared with `CC(NC(=O)CSCc1ccccc1Br)c1ccccc1` (configuration not stated), `COc1ccccc1-n1c(=S)[nH]c2c(sc(=S)n2-c2ccccc2)c1=O` is lower in inhibition: 4.4% for the first, -3.7% for the second.

First: COc1ccc(NC(=S)Nc2ccccc2SC)c(OC)c1
Second: COc1ccc(OC)c(-n2c(=S)[nH]c3c(sc(=S)n3-c3ccccc3)c2=O)c1
The inhibition of the first is higher: 20.7% for the first, 9.2% for the second.

Compared with `Cc1ccc(CN(CC(=O)N/N=C/c2ccco2)S(=O)(=O)c2ccc(C)cc2)cc1`, `C=CCn1c(COc2ccccc2F)nnc1SCC(=O)NC(=O)NCc1ccco1` is lower in inhibition: 4.9% for the first, -4% for the second.

Going from `CC1=C(C)C(=O)C(CCCCC#CCCCC#CCO)=C(C)C1=O` to `Cc1ccc(C2C(C#N)=C(N)Oc3c2c(=O)n(C)c(=O)n3C)cc1` (configuration not stated), the inhibition falls from 19.9% to -24.8%.

Compared with `Cc1oc(C)c2c(=O)ccc3c(c12)OC(N)=C(C#N)C3c1ccccc1` (configuration not stated), `CN(C)c1ccc2c(c1)OC(N)=C(C#N)C2c1cccc(F)c1` (configuration not stated) is higher in inhibition: 2.8% for the first, 25.2% for the second.

Compared with `Cc1ccc(C2C(C#N)=C(N)Oc3n[nH]c(C)c32)cc1` (configuration not stated), `Cc1cc(C)c2c3c(sc2n1)C(c1cccc(F)c1)C(C#N)=C(N)O3` (configuration not stated) is lower in inhibition: 8.4% for the first, -7% for the second.

First: Nc1[nH]ncc1-c1ccc(Cl)cc1
Second: Cc1sc(NC(=O)CCCC(=O)O)c(C(N)=O)c1-c1ccccc1
The inhibition of the first is higher: -1.5% for the first, -5.5% for the second.

Compared with `CC1CN(C(NC(=O)c2ccccc2)C(Cl)(Cl)Cl)CC(C)O1` (configuration not stated), `CCN1C(=O)/C(=C/c2ccc(C)o2)N(C)C1=S` is higher in inhibition: -6.4% for the first, 28% for the second.

`Cc1ccc(OCC(O)CN2CCN(CC(O)COC(C)C)CC2)c(C(C)(C)C)c1` (configuration not stated) was tested, and the inhibition was -2.3%.

`CC(=O)N1C(=O)C2(C(C#N)=C(N)Oc3c2c(C)nn3-c2ccccc2)c2ccccc21` (configuration not stated) was tested, and the inhibition was 62.8% (active).
With `CCN1C(=O)C2(C(C#N)=C(N)Oc3c2c(C)nn3-c2ccccc2)c2ccccc21` (configuration not stated) the inhibition was 62.1% (active).
`COC(=O)CN1C(=O)C2(C(C#N)=C(N)Oc3c2c(C)nn3-c2ccccc2)c2ccccc21` (configuration not stated) was tested, and the inhibition was 58.9% (active).
`COC1=C(OC)C(=O)C(CCCCCCCCCCO)=C(C)C1=O` was tested, and the inhibition was 78.2% (active).
For `CNc1nc2[nH]c(=O)c3c(c2s1)OC(N)=C(C#N)C3c1ccccc1` (configuration not stated), the inhibition was 52% (active).
For `CCNc1nc2[nH]c(=O)c3c(c2s1)OC(N)=C(C#N)C3c1ccc(C)cc1` (configuration not stated), the inhibition was 62.6% (active).
For `CNc1nc2[nH]c(=O)c3c(c2s1)OC(N)=C(C#N)C3c1cccc(F)c1` (configuration not stated), the inhibition was 54.7% (active).
With `COC(=O)c1ccc(C(=O)Nc2ccc(N)cc2N)cc1` the inhibition was 50.3% (active).
With `CC1=C(C(=O)Nc2ccccc2)C(c2ccccc2[N+](=O)[O-])NC(=O)N1` (configuration not stated) the inhibition was 53.3% (active).
For `COC(=O)C1=C(C)NC(C)=C(C(=O)OC)C1c1ccccc1[N+](=O)[O-]`, the inhibition was 79.4% (active).
For `CCOC(=O)C1=C(C)NC(C)=C(C(=O)OC)C1c1cccc([N+](=O)[O-])c1` (configuration not stated), the inhibition was 9.7% and -2%.
